# Reference: PubChem BioAssay (Tox21)
# Results filed as inconclusive are left out. Values without a mark were called inactive. Active and inactive are the calls of the source. Calls follow the shape of the dose curve; as a rule, active = well fitted cell-killing curve with a large enough effect in the repeat runs; inconclusive = weak or mixed curves, or effect the other way; inactive = no such curve, though single readings can be large or run the other way.
# Experiment: qHTS assay for small molecule activators of the heat shock response signaling pathway - cell viability counter screen (AID 743209); also: nearly all actives have a fitted effect of over 50% in size
# Conditions: HSE-bla HeLa viability, CellTiter-Glo luminescence, 5 h; series mostly up to 62.6 µM; activity change, negative = cytotoxicity: at the top concentration
# Text: U.S. Tox21 Program National Center for Advancing Translational Sciences [NCATS] NIH Chemical Genomics Center [NCGC] U.S. Environmental Protection Agency [EPA] National Institutes of Environmental Health Sciences [NIEHS] National Toxicology Program [NTP] U.S. Food and Drug Administration [FDA] Tox21 Assay Overview: Various chemicals, environmental and physiological stress conditions may lead to the activation of heat shock response/ unfolded protein response (HSR/UPR). There are three heat shock transcription factors (HSFs) (HSF-1, -2, and -4) mediating transcriptional regulation of the human HSR. To identify the compounds that activate HSR signaling, HSE-bla HeLa cell line (Invitrogen, Carlsbad, CA, USA) containing a beta-lactamase reporter gene under the control of the heat shock response elements was used to screen Tox21 10K compound library. The cytotoxicity of the Tox21 compound library against the HSE-bla HeLa cell line was tested in parallel by measuring the cell viability using CellTiter-Glo assay (Promega, Madison, WI) in the same wells.
# Tox21 Assay Protocol Summary: The CellSensor HSE-bla HeLa cells (Invitrogen, Carlsbad, CA, USA) were dispensed at 1500 cells/6uL/well into 1536-well black wall/clear bottom plates using a Multidrop combi (Thermo Fisher Scientific, Waltham, MA) dispenser. After the assay plates were incubated at 37 C and 5% CO2 overnight, 23 nL of compounds dissolved in DMSO, positive controls or DMSO only was transferred to the assay plate by a Pintool station (Kalypsys, San Diego, CA). The plates were incubated at 37 C for 5 h. After 1 uL of LiveBLAzerTM B/G FRET substrate was added using a Flying Reagent Dispenser (FRD, Beckman Coulter, Indianapolis, IN, USA), the plates were incubated at room temperature for 2.5 h, and fluorescence intensity was measured by an Envision plate reader (PerkinElmer, Shelton, CT). For cell viability readout that measures cytotoxicity, 3 ul/well of CellTiter-Glo reagent was added into the assay plates using a FRD. After 30 min incubation at room temperature, the luminescence intensity in the plates was measured using a ViewLux (PerkinElmer) plate reader.
# % is scaled to controls: 0 for no effect and ±100 for the full control effect; potency is read from the fitted curve at half-maximal effect.
SMILES,"activity change, negative = cytotoxicity",Potency
CCCCCCCCCCCCCCCC(=O)OC,9.32% [at 29.1 µM],
O=C(O)CCCCCCCCCC(=O)O,-10.4%,
CCCCCCCCS(=O)(=O)O,18.3% [at 81.1 µM],
CC(=O)Nc1ccc(OCCOCCOc2ccc(NC(C)=O)cc2)cc1,0.209%,
Nc1nc(Cl)cc(Cl)n1,,55 µM (active)
COc1cc(OC)cc(OC)c1,-2.61%,
CCCCCCCCCCCCCCCCN(C)C,-2.6% [at 5.95 µM],
BrCCOc1ccccc1,-5.3% [at 81.1 µM],
N=C(N)N1CCc2ccccc2C1,14.1% [at 5.95 µM],
CSC(=O)c1cccc2nnsc12,0.209%,
CC(=O)Oc1ccc(C(C)=O)cc1,-0.567% [at 81.1 µM],
COC(=O)c1ccc(C(=O)O)cc1,4.93%,
CCC(C)c1nccnc1OC (stereo not given),4.69%,
C=CCN1CCc2nc(N)sc2CC1,13.8%,
CC(C)c1cc(C(C)C)cc(C(C)C)c1,-5.72%,
CC(C)OC(=O)C(C(=O)OC(C)C)=C1SC=CS1,2.23%,
C[C@@H](CN1CC(=O)NC(=O)C1)N1CC(=O)NC(=O)C1,10.6%,
NS(=O)(=O)c1cc2c(cc1C(F)(F)F)NCNS2(=O)=O,-3.09%,
c1coc(Cn2cccc2)c1,3.9%,
COC(=O)N/N=C/c1c[n+]([O-])c2ccccc2[n+]1[O-],-0.118%,

SMILES,"activity change, negative = cytotoxicity",Potency
COc1ccc(Cl)cc1C,4.69% [at 81.1 µM],
CCC(=O)OCCOc1ccccc1,-11.1%,
O=C(O)COc1ccc2ccccc2c1,5.92%,
CC(=O)c1c(C)cc(C(C)(C)C)cc1C,2.04%,
CCCCCCCCCCCBr,0.386%,
O=S(=O)(O)CC(O)CCl (stereo not given),9.39%,
O=c1[nH]c(=O)c2cn[nH]c2[nH]1,-0.636%,
CC/C=C\CCOC(=O)c1ccccc1,6.34%,
Cc1ccc(S(=O)(=O)NC(=O)NN2CC3CCCC3C2)cc1 (stereo not given),11.1%,
C[C@]12C=CC(=O)C=C1[C@@H](F)C[C@@H]1[C@@H]2[C@@H](O)C[C@@]2(C)[C@H]1CC[C@]2(O)C(=O)CO,-18.3%,
C[C@@H]1CCC[C@H](C)N1CCCC(O)(c1ccccc1)c1ccccn1 (stereo not given in full),-4.74%,
CCCCCC(=O)CC,1.04% [at 81.1 µM],
CC12CCCC=C1C(=O)OC2=O (stereo not given),-3.26%,
CC(=O)SCC(CC(=O)c1ccc(C)cc1)C(=O)O (stereo not given),6.36%,
CCCCNCC,-0.146%,
Cc1ccccc1C#N,0.568%,
O=S(=O)(O)c1cc(I)c(O)c2ncccc12,4.95%,
CCN1CCN(C(=O)N[C@@H](C(=O)N[C@@H]2C(=O)N3C(C(=O)O)=C(CSc4nnnn4C)CS[C@H]23)c2ccc(O)cc2)C(=O)C1=O,-0.367%,
CCCCCCC(=O)c1ccccc1,-2.8%,
CNCCc1ccccn1,2.89%,
